The values below come from ChEMBL document CHEMBL4513216, “Probing the Open Global Health Chemical Diversity Library for Multistage-Active Starting Points for Next-Generation Antimalarials” (ACS Infect Dis, 2020).

SMILES strings stand for the structures. Out of some 68,000 compounds screened, about 2,700 (4%) showed an effect of 50% or more. Shown is part of a subset that was picked to be rich in strong results.

This test relates to Plasmodium berghei. Description: Screen against P. berghei liver stage (PbLuc), transformed with Luciferase, at 2uM. It is filed as functional, HepG2. To be noted: tested at 2 uM.
`CC(=O)N1CCN(C(=O)C[C@@H]2C[C@@H](C(C)C)[C@H](CC#N)C=C2C)CC1`: the INHIBITION is reported as 46.32%.
Then `CCc1c(C(=O)N2CC(C)OC(C)(C)C2)cnn1-c1ccccn1` (configuration not stated), with 24.23%; and `COc1cc(-n2cccc2)c(Cl)cc1C(=O)NS(C)(=O)=O`, with 1.06%.
The figure for `Cc1cc(C2CCCCN2C(=O)CN2C(=O)OC(C)(C)C2=O)no1` (configuration not stated) is 13.51%.
Then `Cc1occc1C(=O)N1CCOCC2(CCN(Cc3nccs3)C2)C1` (configuration not stated), with 3.85%; and `CC1CN(CC(=O)Nc2nncs2)CCN1Cc1nccn1C` (configuration not stated), with -11.91%; and `Cc1nc(CN2CCC(C(=O)O)(n3ccc(-c4ccco4)n3)CC2)co1`, with -26.72%.
On to `COc1ccc(CN2CCC(c3cc(O)nc(C)n3)C2)c(F)c1` (configuration not stated), for which the INHIBITION was found to be -30.34%.
The figure for `CC(C)n1ccnc1CN1CCCN(C(=O)CC2CCCO2)CC1` (configuration not stated) is 33.82%; for `CN1CC2(CCN(C(=O)c3ccc(=O)n(C)c3)CC2)CC1=O` it is 53.13%; for `CCOC(=O)CN1C(=O)CN(S(C)(=O)=O)CCC(OC)c2ccccc21` (configuration not stated) it is 12.44%.
The figure for `COCC(=O)N1CCCC(c2csc(NC(C)=O)n2)C1` (configuration not stated) is 15.73%.
The figure for `CC1CS(=O)(=O)CCN1CCCc1ccc(Cl)cc1` (configuration not stated) is -15.12%.
As to `Cc1nn(CCC#N)c(C)c1CCC(=O)N(C)C`, the INHIBITION is on record as -57.94%.
Then `CCCn1nccc1NC(=O)CN1CCc2c(nc(C(C)C)n2C)C1`, with 56.12%.
The figure for `CCOc1cccc(CCNC(=O)Cc2ccn[nH]2)n1` is 14.82%; for `O=C(CC1CCCC1)N1CCC(c2nnc(-c3ccccn3)o2)CC1` it is 9.09%.
In the case of `Cc1cc(CNCc2c(C(C)C)nn(C)c2N2CCOCC2)no1`, the INHIBITION was 22.16%.
Then `CCN(CC)S(=O)(=O)N1CC[C@H](c2ccccc2)[C@H]2NCCCC[C@H]21`, with 39.99%; and `Cc1cnn(CC2CN(Cc3nc(C4CC4)no3)CCO2)c1` (configuration not stated), with -18.67%.
The figure for `N#Cc1cc(F)ccc1NCc1ccc(Cn2cncn2)cc1` is 53.99%.
The figure for `Fc1cccc(CN2CCC(c3cc4ncccc4cn3)CC2)c1F` is -27.12%.
In the case of `O=C(c1ccsc1)N1CCC2(CCN(Cc3ccccn3)C2=O)C1` (configuration not stated), the INHIBITION worked out at 57.85%.
Then `CNS(=O)(=O)c1cnccc1N1CCN(C(C)C)CC1`, with 15.75%.
The figure for `COc1cccc2[nH]cc(CCNC(=O)N3CCCC3CO)c12` (configuration not stated) is 1.41%.
Regarding `COC(=O)C(C)N1CCCc2cc(OC)ccc2C1` (configuration not stated), the INHIBITION amounted to 58.69%.
Then `CCC1(c2ccc(NS(=O)(=O)c3cccs3)cc2)CCC(=O)NC1=O` (configuration not stated), with -13.33%.
`COCC(c1cccc(C(F)(F)F)c1)N(C)C(=O)c1ccccn1` (configuration not stated): the INHIBITION is -9.61%.
Then `O=C(c1ccno1)N1CCOC[C@H](Oc2ccc(C(F)(F)F)cc2)C1`, with 28.05%.
Take `CN(CCc1ccccn1)C(=O)c1cccs1`: the INHIBITION is 24.64%.
The figure for `Cc1cccc(N2CCN(CCC(=O)NCc3nnc[nH]3)CC2)c1` is 71.67%; for `CC(C)Oc1ccc(CN)c(C(F)(F)F)c1` it is 28.94%.
Then `COc1ccc(OC)c(C2c3c(n[nH]c3C)N=C3COC(=O)C32)c1` (configuration not stated), with 26.14%; and `Cc1ccc(-c2nc(CN3CCC(C(=O)N(C)C)CC3)cs2)o1`, with 27.91%.
Then `COc1ccc(CN2CCCC3(CCN(c4ccsc4)C3=O)C2)cc1` (configuration not stated), with 7.21%.
Take `O=C(CCC1CCCC1)NCCn1nc(C2CCNC2)c2nccnc21` (configuration not stated): the INHIBITION is 26.52%.
Regarding `Cc1cnc(N2C[C@@H]3[C@@H](C2)OCC(=O)N3CCN(C)C)nc1`, the INHIBITION was 30.58%.
The figure for `O=C(NCc1nnc2n1CCC2)c1ccc(Br)s1` is 22.39%; for `Cc1cccc2c1NC1(CCCC1)NC2=O` it is 19.81%.
The figure for `CCN(CC)C1(Cc2cc(COC)on2)COC1` is 52.36%; for `Cc1ccc2nc(CN3CCCC3c3cccnc3)cc(O)c2c1` (configuration not stated) it is 50.59%; for `CC(=O)N1N=C(c2ccco2)OC1C(=O)NCCc1ccc(O)cc1` (configuration not stated) it is 20.42%.
Then `Cc1ccc(-c2nc(CN3CCn4c(C)nnc4C3)cs2)o1`, with 42.58%.
Take `Cc1ccc(CNC(C)c2ccc(N3CCN(C)CC3)c(F)c2)o1` (configuration not stated): the INHIBITION worked out at 14.89%.
Then `CNc1nc2c(s1)C(=O)CN(C(=O)NCc1ccccc1)C2`, with 16.51%; and `Cc1cccc(NC(=O)C2CCCN2C(=O)c2ccco2)c1C` (configuration not stated), with 58.53%; and `Cc1noc(CNc2ccccc2N2CCCCC2)n1`, with -11.41%.
Regarding `Cc1nc(CN2CCCN(CC(=O)N(C)CCC#N)CC2)no1`, the INHIBITION is -14.14%.
For the compound `COCCN1CCN(c2nc(O)cc(Cc3ccccc3F)n2)CC1`, the INHIBITION turned out to be -35.66%.
Then `CN(C)CC(=O)N1Cc2nc(C(=O)N3CCCN(C)CC3)oc2C1`, with 13.25%.
Then `CC1CNC(=O)CCN1Cc1cc(O)c2cccc(F)c2n1` (configuration not stated), with 18.31%; and `CC(=O)NC1CCCN(C(=O)NCc2cc[nH]n2)C1` (configuration not stated), with 45.83%.
